Source: PubChem BioAssay (NCI)
This is part of a sample that, as a whole, favours compounds with a hit. Of some 83,000 tested, about 20% had one in any assay.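 The test compound was applied at a single concentration to cells in 96-well plates for 48 hours, and percent growth was recorded.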 Active and inactive are the calls of the source. The calls were made as follows: active = growth percent below 10; inactive = the rest.

What was measured:
Assay in all cases: NCI-60 one-dose screen, 48 h (100 = growth as untreated, 0 = no growth, -100 = all killed)
Details in all cases: 10 µM unless noted
[1] = tested on: T-47D breast
[2] = tested on: BT-549 breast
[3] = tested on: MDA-MB-435 melanoma
[4] = tested on: SW-620 colon
[5] = tested on: MCF7 breast
[6] = tested on: HCT-116 colon
[7] = tested on: HCC-2998 colon
[8] = tested on: KM12 colon

Measured: growth

COc1cc(-c2cncn2-c2ccc(-c3nc4ccc(F)cc4s3)cc2)ccc1F
inactive: [1] 76.3% | [2] 85.3% | [3] 87.4% | [4] 54.3% | [5] 64.3% | [6] 37.7% | [7] 80.2% | [8] 81.7%

CCC(C)(C)C(=O)O[C@H]1C[C@@H](C)C=C2C=C[C@H](C)[C@H](CC[C@@H]3CC(SCCN)CC(=O)O3)[C@H]21 (stereo partly drawn)
inactive: [1] 89.8% | [2] 78.7% | [3] 93.3% | [4] 81.8% | [5] 79.9% | [6] 37.5% | [7] 73.6% | [8] 88.2%

Fc1cccc(Oc2ccc(Nc3ncnc4ccc(OCCCN5CCOCC5)cc34)cc2Cl)c1
inactive: [1] 36% | [2] 79% | [3] 54.3% | [4] 61.1% | [5] 50.4% | [6] 69.4% | [7] 57% | [8] 45.9%

CC/C=C\C[C@H](O)C/C=C1/C(=O)C=C[C@@H]1C/C=C\CCCC(=O)N(C)C
active: [2] -34.8% | [3] -18.1% | [4] -42.4% | [5] 7.79% | [6] -63.4% | [7] -90.7% | [8] -51.3%
inactive: [1] 10.7%

COc1ccc(C(=O)c2cc3c(N)c(C(=O)Nc4ccc(C)cc4)sc3nc2C)cc1
active: [3] -42.9%
inactive: [1] 46.6% | [2] 46.5% | [4] 28.3% | [5] 18.8% | [6] 16.2% | [7] 13.9% | [8] 15.5%

Oc1c(Br)cc(Br)c2ccc(Cn3cc(-c4ccccc4C(F)(F)F)nn3)nc12
inactive: [1] 83.8% | [2] 107% | [3] 93.1% | [4] 73.5% | [5] 71.5% | [6] 49.1% | [7] 110% | [8] 100%

Nc1nc(-c2ccc(Cl)cc2)nc2c1sc(=S)n2-c1ccccc1
inactive: [1] 14.8% | [2] 54.9% | [3] 57.4% | [4] 55.3% | [5] 57.6% | [6] 20.1% | [7] 72.3% | [8] 36%

NC(=O)c1ccc(-c2c3ccccc3cc3c2ccc2ccccc23)cc1
active: [3] 0.545% | [8] 3.27%
inactive: [1] 60.4% | [2] 29.1% | [4] 17.1% | [5] 17.7% | [6] 33.4% | [7] 60%

CCn1cc(C(=O)NNC(=S)Nc2ccc(C)cc2)c(=O)c2ccc(C)nc21
inactive: [1] 88.1% | [2] 97.1% | [3] 101% | [4] 99.2% | [5] 97.2% | [6] 93% | [7] 92.7% | [8] 103%

O=C(c1nn(-c2ccccc2)c2c1CC(NCc1ccc(F)cc1)CC2)N1CCCCC1 (stereo not drawn)
inactive: [1] 93.6% | [2] 84.6% | [3] 98.9% | [4] 110% | [5] 88.1% | [6] 90.5% | [7] 104% | [8] 102%

Cn1cc(-c2csc(-c3cn(C(=O)OC(C)(C)C)c4ccc(Br)cc34)n2)c2ccnc(Cl)c21
inactive: [1] 66.8% | [2] 63.9% | [3] 63.7% | [4] 75.8% | [5] 82.8% | [6] 64.7% | [7] 95% | [8] 90.4%

N#Cc1ccc2c(c1)C(=O)c1c-2n(CCCN)c(=O)c2cc([N+](=O)[O-])ccc12
active: [1] -78.6% | [2] -100% | [3] -86.3% | [4] -100% | [5] -74.8% | [6] -100% | [7] -100% | [8] -98%

CCCCCC(/C=N\NC(=S)N/N=C/C(=C/c1ccccc1)CCCCC)=C\c1ccccc1
inactive: [1] 83.9% | [2] 83.4% | [3] 81.6% | [4] 81.2% | [5] 75.9% | [6] 53.3% | [7] 64.6% | [8] 66.7%

CC(C)(C)CC(C)(C)NC(=O)Nc1ncccc1OCc1ccccc1
inactive: [1] 72% | [2] 98.2% | [3] 99.7% | [4] 98.6% | [5] 80.6% | [6] 75.2% | [7] 92.9% | [8] 94.5%

CCOC(=O)c1csc(NC(=O)COc2ccc(/C=C3\Oc4ccccc4C3=O)cc2)n1
inactive: [1] 97.5% | [2] 88.3% | [3] 58.6% | [4] 105% | [5] 69% | [6] 82.5% | [7] 106% | [8] 88.7%

O=C(Nn1c2c(sc1=NC1CC1)C(=O)c1ccccc1C2=O)c1cc2ccc1CCc1ccc(cc1)CC2
active: [3] -93.2% | [6] -9.1%
inactive: [1] 20.4% | [2] 37.2% | [4] 18.3% | [5] 11.5% | [7] 61.4% | [8] 35.2%

Oc1c(I)cc(I)cc1CNCCN(Cc1ccccn1)Cc1ccccn1
active: [1] -36% | [2] -33.6% | [3] -66.6% | [4] -42.5% | [5] -6.6% | [6] -45.1% | [7] -86.8% | [8] -38.9%

O=C(Nc1ccccc1)Nc1ncnc2c1ncn2-c1ccc(Cl)cc1
inactive: [1] 63.8% | [2] 102% | [3] 92.1% | [4] 97.7% | [5] 82.5% | [6] 36.6% | [7] 105% | [8] 87.1%

c1cnc2c(-c3nc4ccc5[nH]ncc5c4c4c3CCCC4)c[nH]c2c1
active: [5] 9.3% | [6] 0.564%
inactive: [1] 38.1% | [2] 72.5% | [3] 51.9% | [4] 18.9% | [7] 54.7% | [8] 26.9%

CC(C)c1ccc(Cc2cnc(NC(=O)c3cc(Br)cs3)s2)cc1
active: [3] -66.9%
inactive: [1] 30.3% | [2] 42.8% | [4] 28.3% | [5] 11.7% | [6] 26.1% | [7] 64% | [8] 20.7%

O=C(OC(CO)C(=O)NC12CC3CC(CC(C3)C1)C2)c1ccc(Cl)cc1 (stereo not drawn)
inactive: [1] 92.8% | [2] 106% | [3] 94.6% | [4] 101% | [5] 91.8% | [6] 90.9% | [7] 113% | [8] 111%

CC(C)=CC(=O)OCC(=O)O[C@@H]1C[C@]2(C(C)C)O[C@@]1(C)[C@@H]1CC[C@@H](C)[C@H]1[C@@H]2OC(=O)/C=C/c1ccccc1
inactive: [1] 65.1% | [2] 37.7% | [3] 91.7% | [4] 87.1% | [5] 71.5% | [6] 72.2% | [7] 90.7% | [8] 89.4%

Cc1cc(C(=O)O)c(C)n1-c1cccc(C(=O)O)c1
inactive: [1] 84.1% | [2] 83.3% | [3] 100% | [4] 44.6% | [5] 61.2% | [6] 35.3% | [7] 101% | [8] 97.8%

c1ccc(Cn2cc3c(c2)-c2oncc2CC3)cc1
inactive: [1] 42.1% | [2] 82.9% | [4] 23.9% | [5] 18.8% | [8] 13.6%
active: [3] -34.7% | [6] 9.28% | [7] 4.68%

CCNCCNc1cc(-c2ccc(C(F)(F)F)cc2)c(C#N)c2nc3ccccc3n12
active: [1] -59.4% | [2] -73.9% | [3] -96.9% | [4] -73.7% | [5] -71.6% | [6] -95.4% | [7] -99.6% | [8] -85.1%

O=C(/C=C/c1ccco1)Nc1ncc(Cc2cccc(C(F)(F)F)c2)s1
active: [2] 8.55% | [3] -49.6% | [6] 7.05% | [8] 4.7%
inactive: [1] 21.5% | [4] 18.4% | [5] 12.9% | [7] 12.2%

CCN(CC)CCCCCNc1cc(OC(=O)c2ccc(Cl)cc2)cc2cccnc12
inactive: [1] 56% | [2] 98% | [3] 120% | [4] 105% | [5] 86.5% | [6] 83.6% | [7] 84.9% | [8] 111%

Cc1ccc(Nc2cc(N)nc(N)n2)cc1Cl
inactive: [1] 76.6% | [2] 101% | [3] 98.9% | [4] 112% | [5] 74.7% | [6] 81% | [7] 100% | [8] 93%

O=c1[nH]c(Cc2nc3ccccc3s2)nc2cc(Br)ccc12
inactive: [1] 54.2% | [2] 70.2% | [3] 45.6% | [4] 61.3% | [5] 78.5% | [6] 50.6% | [7] 84.1% | [8] 41.4%

CCCCCOC(=O)c1c(C)[nH]c(/C=C2\N=C(c3ccc[nH]3)C=C2OC)c1C
active: [1] -42.5% | [2] 2.11% | [3] -16.9% | [4] -1.61% | [5] -61.2% | [6] -85.7% | [7] -20.1% | [8] -13.6%

Nc1nc2ccccc2c2c(=O)c3cccc(Cl)c3sc12
inactive: [1] 38.7% | [2] 99.2% | [3] 96.9% | [4] 89% | [5] 12.2% | [6] 64.8% | [7] 63% | [8] 89.8%
